For assay [1], the target named is ATP-dependent 6-phosphofructokinase (Trypanosoma brucei brucei) (UniProt O15648). The assay can be described thus: qHTS Assay to Find Inhibitors of T. brucei phosphofructokinase: hit validation (AID 492961).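 Note: luminescence reports ADP formed as PFK phosphorylates fructose-6-phosphate with ATP; % is set by controls: 0 for no effect and ±100 for the full control effect.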 An outline of the steps: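 PFK 1.25 nM, F6P 0.5 mM, ATP 0.1 mM, MgCl2 5 mM, 0.1 M TEA pH 8.0, Tween20 0.01%, BSA 0.1%; 45 min RT. ADP-Glo two-step detection, luminescence. qHTS titration; curve fitting with curve-class categorization.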
Chain of ATP-dependent 6-phosphofructokinase (Trypanosoma brucei brucei) (O15648 whole entry, looked up): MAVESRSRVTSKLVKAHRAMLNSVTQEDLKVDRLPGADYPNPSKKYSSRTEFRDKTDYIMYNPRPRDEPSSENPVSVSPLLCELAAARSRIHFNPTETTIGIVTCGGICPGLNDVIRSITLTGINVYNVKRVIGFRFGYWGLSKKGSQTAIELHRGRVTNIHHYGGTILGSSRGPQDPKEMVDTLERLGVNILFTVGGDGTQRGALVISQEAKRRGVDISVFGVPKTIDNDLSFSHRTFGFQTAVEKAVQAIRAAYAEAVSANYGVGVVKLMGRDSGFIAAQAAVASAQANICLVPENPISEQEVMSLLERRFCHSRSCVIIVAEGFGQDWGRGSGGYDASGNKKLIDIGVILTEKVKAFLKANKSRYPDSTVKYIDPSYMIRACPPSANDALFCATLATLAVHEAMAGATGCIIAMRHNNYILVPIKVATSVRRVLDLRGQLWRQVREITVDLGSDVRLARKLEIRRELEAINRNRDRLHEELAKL
Background: Quantitative high-throughput screening tests each substance at several concentrations.

Assay [2] in a line: S16 Schwann cell PMP22 intronic element firefly luciferase assay (AID 624032).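 Note: plate controls were DMSO for no effect and PTC124 positive control mean for full effect; nearly all actives have a fitted effect of over 30% in size.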 The gist of the method:
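Rat S16 Schwann cells stably carrying a PMP22 intronic element-driven Fluc reporter were seeded overnight, then exposed to compounds for 24 h at 37 °C. Luminescence was normalized to PTC124 (positive control) and DMSO (0% activity).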

A further assay has as its system 7G8. The assay can be described thus: qHTS profiling for inhibitors of Plasmodium falciparum proliferation (AID 504749).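 Note: 0% = DMSO vehicle and full inhibition = artemisinin control; nearly all actives have a fitted effect of over 60% in size.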 The settings on record: P. falciparum in erythrocytes, SYBR Green DNA, 72 h; series mostly up to 12.8 µM. An outline of the steps: (§1)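 Quantitative HTS: compounds pinned into medium, infected erythrocytes added (0.3% parasitemia, 2.5% hematocrit), 72 h culture at 37 C under 5% CO2. Saponin/Triton lysis with SYBR Green I, overnight RT, then fluorescence read.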

A further assay concerns CP237. The description is as above. The settings on record: P. falciparum in erythrocytes, SYBR Green DNA, 72 h; series mostly up to 12.8 µM. An outline of the steps:
as §1

A further assay deals with CP260. The assay is described as above. The note with it: P. falciparum in erythrocytes, SYBR Green DNA, 72 h; series mostly up to 12.8 µM. The gist of the method: as §1
In the next assay the test system is CP291. Described as above. The settings on record: P. falciparum in erythrocytes, SYBR Green DNA, 72 h; series mostly up to 12.8 µM. The gist of the method: as §1
A further assay has as its system CP335. The description is as above. The note with it: P. falciparum in erythrocytes, SYBR Green DNA, 72 h; series mostly up to 12.8 µM. An outline of the steps:
as §1

A further assay deals with DFO2036. The assay is described as above. The note with it: P. falciparum in erythrocytes, SYBR Green DNA, 72 h; series mostly up to 12.8 µM. An outline of the steps: as §1
In another assay the test system is DIV14. Described as above. The settings on record: P. falciparum in erythrocytes, SYBR Green DNA, 72 h; series mostly up to 12.8 µM. The gist of the method: as §1
For the next assay, the system named is GB4. Described as above. The note with it: P. falciparum in erythrocytes, SYBR Green DNA, 72 h; series mostly up to 12.8 µM. An outline of the steps:
as §1

The test system of a further assay is HB3. The description is as above. The note with it: P. falciparum in erythrocytes, SYBR Green DNA, 72 h; series mostly up to 12.8 µM. An outline of the steps: as §1
In a further assay the test system is ICS. Described as above. The settings on record: P. falciparum in erythrocytes, SYBR Green DNA, 72 h; series mostly up to 12.8 µM. An outline of the steps: as §1
In a further assay the test system is P94_40. The assay is described as above. The settings on record: P. falciparum in erythrocytes, SYBR Green DNA, 72 h; series mostly up to 12.8 µM. The gist of the method:
as §1

The next assay concerns PC26. The assay is described as above. The note with it: P. falciparum in erythrocytes, SYBR Green DNA, 72 h; series mostly up to 12.8 µM. The gist of the method: as §1
The test system of a further assay is W2. The assay is described as above. The settings on record: P. falciparum in erythrocytes, SYBR Green DNA, 72 h; series mostly up to 12.8 µM. The gist of the method: as §1
Assay [3] addresses Cytochrome P450 2C9 (Homo sapiens) (UniProt P11712). The assay can be described thus: qHTS Assay for Inhibitors and Substrates of Cytochrome P450 2C9 (AID 883). For activity change, negative = inhibition: % is set by controls: 0 for no effect and ±100 for the full control effect. Note: nearly all actives have a fitted effect of over 60% in size. Note: potency is the fitted concentration of half-maximal effect. The gist of the method:
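Human CYP2C9 (10nM) hydroxylated Luciferin-H (100uM, at its KM) to luciferin in 25mM KPO4. Compound was preincubated 10 min at 37C, then NADPH regeneration started a 60 min reaction at 37C. Luminescence was read after detection reagent, normalized to 57uM sulphaphenazole.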

Assay [4] addresses Cytochrome P450 3A4 (Homo sapiens) (UniProt P08684). The assay can be described thus: qHTS Assay for Activators of Cytochrome P450 3A4 (AID 885). Note: nearly all actives have a fitted effect of over 65% in size. The gist of the method:
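Activators are scored by enhanced luminescence from CYP3A4 conversion of luciferin-PPXE (25uM, equal to KM) to luciferin, after 60 min at RT with an NADPH-regenerating system.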

Assay [5] deals with Cytochrome P450 2C19 (Homo sapiens) (UniProt P33261). The assay can be described thus: qHTS Assay for Inhibitors and Substrates of Cytochrome P450 2C19 (AID 899). Note: potency is the fitted concentration of half-maximal effect; nearly all actives have a fitted effect of over 60% in size. The gist of the method:
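Human CYP2C19 (5nM) with Luciferin-H EGE at 10uM (its KM) in 50mM KPO4 was preincubated with compound for 10 min at 37C. NADPH regeneration started a 60 min 37C reaction. Luciferin was read by luminescence, normalized to 57uM ketoconazole.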

In assay [6] the target is Cytochrome P450 2D6 (Homo sapiens) (UniProt P10635). The assay can be described thus: qHTS Assay for Inhibitors and Substrates of Cytochrome P450 2D6 (AID 891).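 Note: luciferin methyl ether substrate demethylated by CYP2D6 with NADPH regeneration; % is set by controls: 0 for no effect and ±100 for the full control effect; nearly all actives have a fitted effect of over 60% in size.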 An outline of the steps:
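Luminescent read-out of luciferin formed by 5 nM human CYP2D6 demethylating 30 uM Luciferin-ME EGE (Km level) over 60 min at room temperature after NADPH regeneration addition. Data normalized to full inhibition by 1.43 uM quinidine.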

Unmarked numbers belong to inactive results. Records with an inconclusive call do not appear. Activity calls are given as the source filed them. Calls come from the whole dose curve; as a rule, active = well fitted curve in the direction sought with a large enough effect; inconclusive = small, poorly fitted or top-dose-only effect, or another doubt; inactive = no such curve, though single readings can be large; an effect the other way counts as inactive or inconclusive.

Chain of Cytochrome P450 3A4 (Homo sapiens) (P08684 whole entry, looked up): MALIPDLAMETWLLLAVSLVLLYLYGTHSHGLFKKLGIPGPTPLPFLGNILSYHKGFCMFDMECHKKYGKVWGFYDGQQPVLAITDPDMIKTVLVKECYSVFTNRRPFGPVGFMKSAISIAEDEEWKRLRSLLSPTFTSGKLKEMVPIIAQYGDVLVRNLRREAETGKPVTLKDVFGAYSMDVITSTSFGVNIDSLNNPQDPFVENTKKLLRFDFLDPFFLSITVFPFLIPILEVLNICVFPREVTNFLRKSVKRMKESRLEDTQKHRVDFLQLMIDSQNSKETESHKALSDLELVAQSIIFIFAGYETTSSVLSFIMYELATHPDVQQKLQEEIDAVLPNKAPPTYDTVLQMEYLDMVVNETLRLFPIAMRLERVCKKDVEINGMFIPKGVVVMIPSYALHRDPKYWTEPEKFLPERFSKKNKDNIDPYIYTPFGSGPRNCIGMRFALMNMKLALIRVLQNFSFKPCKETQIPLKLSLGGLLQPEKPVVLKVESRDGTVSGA
Chain of Cytochrome P450 2C9 (Homo sapiens) (P11712 whole entry, looked up): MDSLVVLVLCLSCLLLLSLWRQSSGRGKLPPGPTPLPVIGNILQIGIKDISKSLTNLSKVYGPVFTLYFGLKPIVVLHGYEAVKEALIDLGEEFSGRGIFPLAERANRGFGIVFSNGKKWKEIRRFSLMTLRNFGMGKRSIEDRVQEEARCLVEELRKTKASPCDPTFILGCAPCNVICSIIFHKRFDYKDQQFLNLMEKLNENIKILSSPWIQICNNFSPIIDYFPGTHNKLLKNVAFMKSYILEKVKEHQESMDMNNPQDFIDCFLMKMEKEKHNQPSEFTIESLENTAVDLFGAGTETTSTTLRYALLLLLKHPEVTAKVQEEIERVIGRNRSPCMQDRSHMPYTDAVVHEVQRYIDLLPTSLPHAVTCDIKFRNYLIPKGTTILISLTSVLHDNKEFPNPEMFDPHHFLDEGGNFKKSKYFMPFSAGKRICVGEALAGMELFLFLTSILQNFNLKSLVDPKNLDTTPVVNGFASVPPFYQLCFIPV
Chain of Cytochrome P450 2C19 (Homo sapiens) (P33261 whole entry, looked up): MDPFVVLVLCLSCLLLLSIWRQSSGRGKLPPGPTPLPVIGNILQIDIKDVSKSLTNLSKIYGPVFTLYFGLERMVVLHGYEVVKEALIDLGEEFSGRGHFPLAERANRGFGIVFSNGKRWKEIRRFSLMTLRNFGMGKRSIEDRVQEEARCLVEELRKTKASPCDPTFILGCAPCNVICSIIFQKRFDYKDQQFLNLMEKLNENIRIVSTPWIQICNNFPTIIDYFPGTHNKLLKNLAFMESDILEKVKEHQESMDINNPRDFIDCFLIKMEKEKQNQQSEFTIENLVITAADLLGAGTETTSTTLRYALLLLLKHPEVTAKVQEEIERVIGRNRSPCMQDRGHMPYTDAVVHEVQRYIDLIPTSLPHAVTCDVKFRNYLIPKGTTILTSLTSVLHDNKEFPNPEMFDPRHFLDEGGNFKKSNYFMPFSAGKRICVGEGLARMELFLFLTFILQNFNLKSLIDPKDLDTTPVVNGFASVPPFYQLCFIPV
Chain of Cytochrome P450 2D6 (Homo sapiens) (P10635 whole entry, looked up): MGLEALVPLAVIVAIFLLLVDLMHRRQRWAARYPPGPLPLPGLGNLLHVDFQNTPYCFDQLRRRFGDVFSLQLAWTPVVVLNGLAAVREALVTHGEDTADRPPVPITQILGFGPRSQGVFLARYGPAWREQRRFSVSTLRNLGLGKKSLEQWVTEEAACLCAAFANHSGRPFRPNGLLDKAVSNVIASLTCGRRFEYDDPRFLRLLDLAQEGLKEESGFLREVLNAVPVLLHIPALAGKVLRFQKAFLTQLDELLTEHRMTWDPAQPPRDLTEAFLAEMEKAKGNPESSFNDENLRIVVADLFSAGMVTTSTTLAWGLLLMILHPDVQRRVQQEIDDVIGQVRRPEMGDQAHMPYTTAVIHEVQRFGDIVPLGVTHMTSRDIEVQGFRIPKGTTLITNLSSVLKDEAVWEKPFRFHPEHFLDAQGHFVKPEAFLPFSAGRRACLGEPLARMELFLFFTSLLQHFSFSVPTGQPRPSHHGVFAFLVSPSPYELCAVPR

For the molecule `COCC(=O)Nc1c(I)c(C(=O)NC[C@@H](O)CO)c(I)c(C(=O)N(C)C[C@@H](O)CO)c1I`, the molecule was classed as inactive in assay [1]. Further, the Potency entry (in assay [2]; with 7G8; in the assay with CP237; in the assay on CP260; with CP291; in the assay with CP335) was “inactive” throughout. Besides, the Potency entry with DFO2036, in the assay with DIV14, with GB4, in the assay on HB3, in the assay with ICS and in the assay with P94_40 was “inactive” in each case. Also, the Potency entry in the assay with PC26 and in the assay with W2 was “inactive” each time.

In the case of `CC(=O)[C@@H]1CC[C@@H]2[C@@H]3C[C@H](C)C4=CC(=O)CC[C@@]4(C)[C@H]3[C@H](O)C[C@]21C`, in assay [3], the Potency is 398 nM (active). For the same molecule, the Potency result (in [4]; in the assay with CP237; with CP260; in the assay with CP291; with CP335; in the assay with DFO2036) was “inactive” throughout. The Potency result in the assay on DIV14, in the assay on GB4, in the assay with HB3 and with PC26 was “inactive” each time. Moreover, the molecule was classed as inactive in assay [1].

`C/C(=C(/CCO)SSC[C@@H]1CCCO1)N(C=O)Cc1cnc(C)nc1N`: the Potency entry in [4] was “inactive”.

Take `C#C[C@@]1(O)CC[C@@H]2[C@@H]3CCC4=C(CCC(=O)C4)[C@H]3CC[C@]21C`: the Potency in [5] was 63.1 nM (active).

Regarding `CC(=O)OCC(=O)[C@@]1(O)CC[C@@H]2[C@H]3CCC4=CC(=O)C=C[C@]4(C)[C@]3(F)[C@@H](O)C[C@@]21C`, the result in assay [1] was inactive. Further, the Potency result (in [2]; in the assay with 7G8; with CP237; in the assay with CP260; in the assay on CP291; in the assay with CP335) was “inactive” in each case. Also, the Potency result in the assay with DIV14, with GB4, in the assay on HB3, in the assay on ICS, in the assay on PC26 and in the assay on W2 was “inactive” in each case.

For `Cc1c(C)c2c(c(C)c1O)CC[C@@](C)(C(=O)O)O2`, the Potency result in assay [4] is “inactive”.

As for `CC(C)(N=NC(C)(C)C(=N)N)C(=N)N`, the Potency result in [4] was “inactive”. Besides, in [6], the activity change, negative = inhibition was 23.6% [at 11.4 µM].

In the case of `C[C@H]1CC[C@]2(OC1)O[C@@H]1C[C@@H]3[C@@H]4CC[C@H]5C[C@@H](O)CC[C@]5(C)[C@@H]4CC(=O)[C@@]3(C)[C@H]1[C@@H]2C`, in assay [1], the outcome was inactive. Further, the Potency result (in assay [2]; in the assay with 7G8; with CP237; in the assay on CP260; with CP291; in the assay with CP335) was “inactive” each time. In addition, the Potency result in the assay on DFO2036, in the assay with DIV14, with GB4, in the assay with HB3, in the assay with ICS and in the assay with P94_40 was “inactive” in each case. For the same molecule, the Potency result in the assay with PC26 and with W2 was “inactive” each time.

Regarding `C=CCSC[C@@H]1Nc2cc(Cl)c(S(N)(=O)=O)cc2S(=O)(=O)N1`, in assay [3], the Potency result is “inactive”.

As for `C[C@@H](C(=O)O)c1ccc(C(=O)c2ccccc2)s1`, the Potency result (in [4]; in [2]; with 7G8; with CP237; in the assay with CP260; in the assay with CP291) was “inactive” throughout. Besides, the Potency result with CP335, in the assay on DFO2036, in the assay with DIV14, in the assay with GB4, in the assay with HB3 and in the assay with ICS was “inactive” each time. The Potency entry in the assay with P94_40, in the assay on PC26 and in the assay with W2 was “inactive” each time. Besides, the Potency in assay [5] was 3980 nM (active). The call in assay [1] was inactive.

The values above are taken from PubChem BioAssay (NCATS).
